Measurements as given in PubChem BioAssay (EPA / NIEHS).
Calls of active or inactive are those of the source. The calls were made as follows: active = hit-call score of the fitted dose curve at least 0.9, where 1 is the maximum; inactive = score below 0.9.

Assays:
Details in all cases: mRNA level, 48 h; actives raise or lower the signal
[1] = read-out: matrix metalloproteinase-10 (MMP10), MMP10 (gene 4319); assay: LTEA_HepaRG_MMP10: Life Technologies and Expression Analysis (LTEA) Assay for matrix metalloproteinase-10 (MMP10) using HepaRG (AID 2283517)
Procedure, shortened: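 Differentiated HepaRG cells in serum-free induction medium exposed 48 h in duplicate to 8-point half-log series up to 100 uM in 0.5% DMSO. mRNA quantified by qRT-PCR, normalised to ACTB, GAPDH, POLR2A; bidirectional fit versus DMSO.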

[2] = read-out: matrix metalloproteinase-3 (MMP3), MMP3 (gene 4314); assay: LTEA_HepaRG_MMP3: Life Technologies and Expression Analysis (LTEA) Assay for matrix metalloproteinase-3 (MMP3) using HepaRG (AID 2283519)
Procedure, shortened: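 HepaRG cells (~100,000/well) in serum-free induction medium were dosed in duplicate for 48 h with an 8-point half-log series from 100 uM, 0.5% DMSO. MMP3 mRNA was quantified by Fluidigm TaqMan qRT-PCR, normalized to three housekeeping genes.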

[3] = read-out: Paternally Expressed 10 (PEG10), PEG10 (gene 23089); assay: LTEA_HepaRG_PEG10: Life Technologies and Expression Analysis (LTEA) Assay for Paternally Expressed 10 (PEG10) using HepaRG (AID 2283520)
Procedure, shortened: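 Differentiated HepaRG cells, plated 48 h then switched to serum-free induction medium, were exposed in duplicate for 48 h to eight half-log concentrations topping at 100 uM in 0.5% DMSO. PEG10 mRNA was quantified by TaqMan qRT-PCR, normalised to ACTB, GAPDH and POLR2A.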

[4] = read-out: Nuclear factor NF-kappa-B p105 subunit (Homo sapiens) (UniProt P19838); assay: LTEA_HepaRG_NFKB1: Life Technologies and Expression Analysis (LTEA) Assay for Nuclear Factor Kappa B Subunit 1 (NFKB1) using HepaRG (AID 2283521)
Procedure, shortened: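 NFKB1 transcript was measured by TaqMan qRT-PCR on Fluidigm arrays, normalised to three housekeeping genes and fitted in both directions against 0.5% DMSO. HepaRG cells were dosed in duplicate for 48 h in serum-free induction medium, eight half-log steps from 100 uM.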

[5] = read-out: Protein phosphatase 2A (PPP2R4), PTPA (gene 5524); assay: LTEA_HepaRG_PPP2R4: Life Technologies and Expression Analysis (LTEA) Assay for Protein phosphatase 2A (PPP2R4) using HepaRG (AID 2283522)
Procedure, shortened: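 Differentiated HepaRG cells in serum-free induction medium were exposed in duplicate for 48 h to eight concentrations, top 100 uM with half-log dilutions, in 0.5% DMSO. PPP2R4 mRNA was quantified by TaqMan qRT-PCR, normalized to ACTB, GAPDH and POLR2A.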

[6] = read-out: Phosphatase and tensin (PTEN), PTEN (gene 5728); assay: LTEA_HepaRG_PTEN: Life Technologies and Expression Analysis (LTEA) Assay for Phosphatase and tensin (PTEN) using HepaRG (AID 2283523)
Procedure, shortened: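 HepaRG cells, 48 h after plating, exposed in duplicate for 48 h in serum-free induction medium to 8 half-log concentrations up to 100 uM (0.5% DMSO). PTEN mRNA by qRT-PCR, normalized to ACTB, GAPDH, POLR2A; bidirectional fit versus DMSO.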

[7] = read-out: solute carrier (SLC22A1), SLC22A1 (gene 6580); assay: LTEA_HepaRG_SLC22A1: Life Technologies and Expression Analysis (LTEA) Assay for solute carrier (SLC22A1) using HepaRG (AID 2283524)
Procedure, shortened: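 Differentiated human HepaRG cells in serum-free induction medium, exposed 48 h in duplicate to 8-point half-log series from 100 µM top in 0.5% DMSO. SLC22A1 mRNA by TaqMan qRT-PCR normalized to ACTB, GAPDH, POLR2A; bidirectional fit versus DMSO.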

[8] = read-out: NAD(P)H dehydrogenase [quinone] 1 (NQO1), NQO1 (gene 1728); assay: LTEA_HepaRG_NQO1: Life Technologies and Expression Analysis (LTEA) Assay for NAD(P)H dehydrogenase [quinone] 1 (NQO1) using HepaRG (AID 2283526)
Procedure, shortened: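 Differentiated HepaRG cells, plated 48 h and then switched to serum-free induction medium, were exposed in duplicate for 48 h to 8-point half-log concentrations up to 100 uM in 0.5% DMSO. mRNA measured by qRT-PCR, normalized to ACTB, GAPDH, POLR2A; bidirectional fit versus DMSO.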

[9] = read-out: Nuclear factor erythroid 2-related factor 2 (Homo sapiens) (UniProt Q16236); assay: LTEA_HepaRG_NFE2L2: Life Technologies and Expression Analysis (LTEA) Assay for Nuclear factor erythroid 2-related factor 2 (NFE2L2) Transcription Factor using HepaRG (AID 2283527)
Procedure, shortened: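 Differentiated human HepaRG cells, serum-free induction medium, exposed 48 h in duplicate to eight half-log concentrations up to 100 uM in 0.5% DMSO. NFE2L2 mRNA by Fluidigm TaqMan qRT-PCR, normalised to ACTB, GAPDH, POLR2A; bidirectional change versus DMSO.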

[10] = read-out: Signal transducer and activator of transcription 3 (Homo sapiens) (UniProt P40763); assay: LTEA_HepaRG_STAT3: Life Technologies and Expression Analysis (LTEA) Assay for Signal transducer and activator of transcription (STAT3) using HepaRG (AID 2283529)
Procedure, shortened: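 Differentiated HepaRG cells, serum-free induction medium, dosed 48 h in duplicate, 8 half-log concentrations from 100 uM in 0.5% DMSO. STAT3 mRNA by qRT-PCR, normalised to ACTB, GAPDH, POLR2A; bidirectional fit versus DMSO.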

[11] = read-out: solute carrier (SLCO1B1), SLCO1B1 (gene 10599); assay: LTEA_HepaRG_SLCO1B1: Life Technologies and Expression Analysis (LTEA) Assay for solute carrier (SLCO1B1) using HepaRG (AID 2283530)
Procedure, shortened: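 SLCO1B1 transcript levels were quantified by TaqMan qRT-PCR using three housekeeping genes for normalization. This followed 48 h chemical exposure (100 uM top, half-log, 8 points, 0.5% DMSO) of HepaRG liver cells, with gain or loss fitted relative to DMSO.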

[12] = read-out: sulfotransferase 2A1 (SULT2A1), SULT2A1 (gene 6822); assay: LTEA_HepaRG_SULT2A1: Life Technologies and Expression Analysis (LTEA) Assay for sulfotransferase 2A1 (SULT2A1) using HepaRG (AID 2283531)
Procedure, shortened: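 Expression change of SULT2A1, by qRT-PCR with three housekeeping-gene normalization, was scored bidirectionally versus DMSO. Cells: differentiated HepaRG, dosed in duplicate for 48 h across 8 points, highest 100 µM, half-log dilution, 0.5% DMSO.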

[13] = read-out: Transforming Growth Factor (TGFA), TGFA (gene 7039); assay: LTEA_HepaRG_TGFA: Life Technologies and Expression Analysis (LTEA) Assay for Transforming Growth Factor (TGFA) using HepaRG (AID 2283532)
Procedure, shortened: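 Differentiated HepaRG cells exposed 48 hours in serum-free induction medium, 0.5% DMSO vehicle, 8-point half-log series from 100 uM, in duplicate. TGFA mRNA by TaqMan qRT-PCR, normalised to ACTB, GAPDH, POLR2A; bidirectional fit versus DMSO.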

[14] = read-out: Transforming Growth Factor (TGFB1), TGFB1 (gene 7040); assay: LTEA_HepaRG_TGFB1: Life Technologies and Expression Analysis (LTEA) Assay for Transforming Growth Factor (TGFB1) Transporter using HepaRG (AID 2283533)
Procedure, shortened: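 TGFB1 transcript measured by qRT-PCR with normalisation to three housekeeping genes (ACTB, GAPDH, POLR2A); human HepaRG line treated in duplicate for 48 hr with an 8-point series topping at 100 uM, 0.5% DMSO vehicle, bidirectionally fitted.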

[15] = read-out: TIMP1, TIMP1 (gene 7076); assay: LTEA_HepaRG_TIMP1: Life Technologies and Expression Analysis (LTEA) Assay for TIMP1 using HepaRG (AID 2283534)
Procedure, shortened: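 Bidirectional change in TIMP1 transcript versus 0.5% DMSO, measured by TaqMan qRT-PCR with three housekeeping genes for normalization. HepaRG human liver cells dosed 48 h in duplicate, top concentration 100 uM with half-log dilutions.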

[16] = read-out: Tumor necrosis factor receptor 1 (TNFRSF1A), TNFRSF1A (gene 7132); assay: LTEA_HepaRG_TNFRSF1A: Life Technologies and Expression Analysis (LTEA) Assay for Tumor necrosis factor receptor 1 (TNFRSF1A) using HepaRG (AID 2283535)
Procedure, shortened: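 mRNA measured by qRT-PCR (TaqMan, Fluidigm arrays) against ACTB/GAPDH/POLR2A housekeepers after 48 h chemical exposure of HepaRG cells. Top concentration 100 uM, half-log 8-point series, duplicates; vehicle 0.5% DMSO, both fit directions.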

[17] = read-out: Thyroid Hormone Responsive (THRSP), THRSP (gene 7069); assay: LTEA_HepaRG_THRSP: Life Technologies and Expression Analysis (LTEA) Assay for Thyroid Hormone Responsive (THRSP) using HepaRG (AID 2283536)
Procedure, shortened: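 Differentiated HepaRG cells treated 48 h in serum-free induction medium with 8 half-log concentrations up to 100 uM (0.5% DMSO), duplicates. THRSP mRNA by TaqMan qRT-PCR normalised to ACTB, GAPDH, POLR2A; bidirectional fit versus DMSO.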

[18] = read-out: Pyruvate Dehydrogenase Kinase 4 (PDK4), PDK4 (gene 5166); assay: LTEA_HepaRG_PDK4: Life Technologies and Expression Analysis (LTEA) Assay for Pyruvate Dehydrogenase Kinase 4 (PDK4) using HepaRG (AID 2283525)
Procedure, shortened: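 HepaRG cells plated 48 h, then switched to serum-free induction medium and exposed in duplicate for 48 h to 8 half-log concentrations from 100 uM in 0.5% DMSO. PDK4 mRNA measured by qRT-PCR, normalized to ACTB, GAPDH and POLR2A; bidirectional fit versus DMSO.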

[19] = read-out: MYC, MYC (gene 4609); assay: LTEA_HepaRG_MYC: Life Technologies and Expression Analysis (LTEA) Assay for MYC using HepaRG (AID 2283518)
Procedure, shortened: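 MYC transcript changes, up or down relative to 0.5% DMSO, from TaqMan qRT-PCR normalized to three housekeeping genes. Human HepaRG cultures received chemicals for 48 h at eight half-log concentrations up to 100 uM, in duplicate.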

[20] = read-out: succinate dehydrogenase complex iron sulfur subunit B (SDHB), SDHB (gene 6390); assay: LTEA_HepaRG_SDHB: Life Technologies and Expression Analysis (LTEA) Assay for succinate dehydrogenase complex iron sulfur subunit B (SDHB) using HepaRG (AID 2283528)
Procedure, shortened: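 SDHB transcript level read by TaqMan qRT-PCR, housekeeping-normalised (ACTB, GAPDH, POLR2A), after 48 h chemical treatment of plated HepaRG cells; eight concentrations top 100 uM, half-log steps, 0.5% DMSO, duplicates; fitted both directions against DMSO.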

Measured: AC50

Chain of Nuclear factor erythroid 2-related factor 2 (Homo sapiens) (Q16236 whole entry, looked up): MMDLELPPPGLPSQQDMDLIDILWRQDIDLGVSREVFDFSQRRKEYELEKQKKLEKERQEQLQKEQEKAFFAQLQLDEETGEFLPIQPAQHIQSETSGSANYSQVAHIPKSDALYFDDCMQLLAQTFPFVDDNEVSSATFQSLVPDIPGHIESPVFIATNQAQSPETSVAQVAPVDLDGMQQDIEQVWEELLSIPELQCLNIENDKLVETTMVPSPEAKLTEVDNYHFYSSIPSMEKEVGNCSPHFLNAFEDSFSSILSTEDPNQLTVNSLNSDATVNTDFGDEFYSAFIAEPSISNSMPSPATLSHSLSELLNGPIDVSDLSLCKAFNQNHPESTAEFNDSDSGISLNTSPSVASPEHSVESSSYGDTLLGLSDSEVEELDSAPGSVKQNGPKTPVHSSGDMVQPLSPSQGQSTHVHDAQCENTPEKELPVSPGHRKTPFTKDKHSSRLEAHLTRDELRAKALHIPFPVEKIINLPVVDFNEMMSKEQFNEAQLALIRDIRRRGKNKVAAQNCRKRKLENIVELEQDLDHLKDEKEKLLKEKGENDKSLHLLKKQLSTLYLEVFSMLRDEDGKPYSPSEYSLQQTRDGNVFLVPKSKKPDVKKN
Chain of Signal transducer and activator of transcription 3 (Homo sapiens) (P40763 whole entry, looked up): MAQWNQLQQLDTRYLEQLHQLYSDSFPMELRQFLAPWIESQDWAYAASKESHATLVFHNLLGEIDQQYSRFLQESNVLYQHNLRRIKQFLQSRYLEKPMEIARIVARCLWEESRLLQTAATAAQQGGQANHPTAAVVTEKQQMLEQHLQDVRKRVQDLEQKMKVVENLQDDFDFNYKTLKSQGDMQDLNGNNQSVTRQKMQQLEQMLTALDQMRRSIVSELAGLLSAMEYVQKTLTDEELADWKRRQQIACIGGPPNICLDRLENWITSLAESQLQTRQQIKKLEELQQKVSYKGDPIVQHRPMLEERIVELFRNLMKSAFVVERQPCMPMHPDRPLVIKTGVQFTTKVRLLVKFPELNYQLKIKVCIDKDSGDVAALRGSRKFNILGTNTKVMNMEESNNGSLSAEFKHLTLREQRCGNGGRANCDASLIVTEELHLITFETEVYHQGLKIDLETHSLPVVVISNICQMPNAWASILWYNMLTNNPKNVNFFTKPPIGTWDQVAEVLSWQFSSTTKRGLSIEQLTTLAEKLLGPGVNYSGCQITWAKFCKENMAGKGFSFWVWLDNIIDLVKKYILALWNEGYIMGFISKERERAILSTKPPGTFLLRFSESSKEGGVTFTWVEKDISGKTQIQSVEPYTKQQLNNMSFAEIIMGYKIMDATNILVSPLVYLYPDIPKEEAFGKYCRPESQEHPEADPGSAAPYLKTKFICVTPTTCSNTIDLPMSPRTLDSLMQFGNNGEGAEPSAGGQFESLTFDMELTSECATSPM
Chain of Nuclear factor NF-kappa-B p105 subunit (Homo sapiens) (P19838 whole entry, looked up): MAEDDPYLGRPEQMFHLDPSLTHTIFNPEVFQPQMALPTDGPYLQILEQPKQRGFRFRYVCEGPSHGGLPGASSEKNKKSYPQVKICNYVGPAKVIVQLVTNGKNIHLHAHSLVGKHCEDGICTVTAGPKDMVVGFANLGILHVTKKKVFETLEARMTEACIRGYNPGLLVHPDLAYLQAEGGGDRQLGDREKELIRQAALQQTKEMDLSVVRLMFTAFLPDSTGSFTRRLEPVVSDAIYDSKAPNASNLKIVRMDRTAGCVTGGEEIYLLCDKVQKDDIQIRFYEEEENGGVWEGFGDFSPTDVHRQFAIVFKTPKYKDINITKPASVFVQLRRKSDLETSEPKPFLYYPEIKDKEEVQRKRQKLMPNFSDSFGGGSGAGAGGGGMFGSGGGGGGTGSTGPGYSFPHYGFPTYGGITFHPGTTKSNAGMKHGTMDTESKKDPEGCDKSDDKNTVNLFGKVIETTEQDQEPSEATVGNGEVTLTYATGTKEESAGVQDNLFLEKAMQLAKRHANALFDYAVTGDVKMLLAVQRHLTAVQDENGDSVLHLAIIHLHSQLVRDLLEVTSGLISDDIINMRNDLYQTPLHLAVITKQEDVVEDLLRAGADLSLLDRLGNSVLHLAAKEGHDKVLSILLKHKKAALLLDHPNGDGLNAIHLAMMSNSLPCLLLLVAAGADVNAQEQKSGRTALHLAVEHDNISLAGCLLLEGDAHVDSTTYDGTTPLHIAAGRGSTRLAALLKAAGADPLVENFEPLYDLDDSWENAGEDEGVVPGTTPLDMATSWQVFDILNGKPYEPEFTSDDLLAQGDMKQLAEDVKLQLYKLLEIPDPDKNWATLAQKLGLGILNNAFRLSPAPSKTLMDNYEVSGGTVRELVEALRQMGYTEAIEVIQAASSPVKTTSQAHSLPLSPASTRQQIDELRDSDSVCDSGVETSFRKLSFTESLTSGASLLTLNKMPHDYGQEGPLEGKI

ClC(Cl)=C(c1ccc(Cl)cc1)c1ccc(Cl)cc1
active: [12] 12 µM | [17] 77.6 µM
not listed: [18] | [19] | [20]
inactive: all other assays above

COc1ccc(O)c(C(C)(C)C)c1
not listed: [4] | [7] | [16] | [19] | [20]
inactive: all other assays above

CCCCCCCCCC[N+](C)(C)CCCCCCCCCC
active: [2] 94 µM | [3] 50 µM | [6] 83.2 µM | [7] 61.5 µM | [18] 82.5 µM | [9] 75 µM | [12] 80.9 µM | [15] 10.3 µM | [16] 79.3 µM | [17] 24.5 µM
inactive: [1] | [19] | [4] | [5] | [8] | [10] | [11] | [13] | [14]

CCC(C)(CC)c1cc(NC(=O)c2c(OC)cccc2OC)on1
active: [3] 14.2 µM | [7] 34.6 µM | [9] 14.9 µM | [14] 50 µM | [17] 41.2 µM
not listed: [19]
inactive: all other assays above

Nc1ccc(-c2ccc(N)cc2)cc1
active: [3] 2.2 µM
not listed: [4]
inactive: all other assays above

CCOP(=S)(OCC)SCSC(C)(C)C
active: [3] 50 µM | [18] 18 µM | [12] 10.4 µM
not listed: [4] | [19]
inactive: all other assays above

CC(c1ccc(O)cc1)(c1ccc(O)cc1)c1ccc(O)cc1
inactive: [2] | [4] | [8] | [11] | [13] | [14] | [16]
active: [5] 69.7 µM | [6] 74.3 µM | [7] 41.4 µM | [18] 70.9 µM | [9] 73.9 µM | [10] 90.9 µM | [12] 84 µM | [15] 85.3 µM | [17] 23.9 µM

Clc1ccc(Cl)cc1
not listed: [1] | [19]
inactive: all other assays above

Cc1cc2c3c(c1)C(c1ccccc1)=N[C@@H](NC(=O)c1ccncc1)C(=O)N3CC2
active: [7] 50 µM | [18] 50 µM | [9] 50 µM | [17] 22.7 µM
not listed: [1] | [4] | [19] | [20]
inactive: all other assays above

Cc1ccccc1O
not listed: [1] | [19] | [20]
inactive: all other assays above

Cc1cccc(C)c1N
not listed: [1] | [19]
inactive: all other assays above

O=C(N[C@H]1CN2CCC1CC2)c1cc2ccoc2cn1
not listed: [1] | [19] | [20]
inactive: all other assays above

N#Cc1ccc(N(CC(N)=O)CC(F)(F)F)cc1C(F)(F)F
active: [3] 10.5 µM | [17] 0.103 µM
not listed: [1] | [4] | [20]
inactive: all other assays above

CN(C)c1nc(=O)n(C2CCCCC2)c(=O)n1C
not listed: [1] | [4] | [19] | [20]
inactive: all other assays above
